CYP2C19 inh = blockers of cytochrome P450 2C19 activity – biochemical, luminescence, ADME assay, primary screen; AID 778, 2007; CYP2C19 Supersomes, luciferin-H EGE luminescence, 30 min; inhibition, % at 5 µM; 96,000 compounds, 21% hits;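 active means CYP2C19 inhibition above a set limit at 5 µM in the primary screen, cut at about 50% in these data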
Target sequence (P33261 whole entry, looked up): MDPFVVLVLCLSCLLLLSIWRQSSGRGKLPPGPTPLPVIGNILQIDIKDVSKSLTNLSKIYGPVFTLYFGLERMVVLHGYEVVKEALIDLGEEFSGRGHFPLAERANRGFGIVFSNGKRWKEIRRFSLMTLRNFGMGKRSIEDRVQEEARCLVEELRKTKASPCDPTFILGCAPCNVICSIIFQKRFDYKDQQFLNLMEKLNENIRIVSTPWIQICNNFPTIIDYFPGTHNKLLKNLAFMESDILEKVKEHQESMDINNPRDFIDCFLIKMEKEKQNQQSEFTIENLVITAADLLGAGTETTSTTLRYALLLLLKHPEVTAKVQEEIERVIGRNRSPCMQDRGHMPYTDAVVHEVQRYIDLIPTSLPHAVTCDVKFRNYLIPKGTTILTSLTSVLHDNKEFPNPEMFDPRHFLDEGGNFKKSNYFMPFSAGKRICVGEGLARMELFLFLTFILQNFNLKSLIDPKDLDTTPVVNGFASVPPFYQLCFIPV
CYP2C9 activ = human CYP2C9 activators, primary screen, biochemical, luminescence; Cytochrome P450 2C9 (Homo sapiens), P11712; recombinant CYP2C9, luciferin-H conversion; active compounds read high; factor 1 = untreated enzyme, 0 = blocked; activation factor at 5 µM; 96,000 compounds, 1.4% hits; AID 1024, 2008;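 active means activation factor of 2 or more for CYP2C9 at a 5 µM dose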
CYP2C19 act = human CYP2C19 activators, primary screen, biochemical, luminescence | Cytochrome P450 2C19 (Homo sapiens), P33261 | recombinant CYP2C19, luciferin-H EGE luminescence; active compounds read high; 0 = fully inhibited enzyme, 1 = untreated enzyme | activation factor at 5 µM | 96,000 tested, under 10 active | AID 1025, 2008;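 active means activation factor of at least 2 at 5 µM in the primary screen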
CYP2C9 inhib = blockers of cytochrome P450 2C9 activity – biochemical, luminescence, ADME assay, primary screen. AID 777, 2007. 96,000 compounds, 20% hits. CYP2C9 Supersomes, luciferin-H conversion. inhibition, % at 5 µM. P11712;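 active means blocking of liver enzyme CYP2C9 beyond about 50% at 5 µM, limit read from the data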
Mac1 fbg inh = inhibitors of CD11b/CD18 adhesion to fibrinogen, primary screen, K562 cells, luminescence | inhibition, % at 10 µM | AID 1497, 2009 | Integrin beta-2 (Homo sapiens) + Integrin alpha-M (Homo sapiens), P05107+P11215 | ATPlite luminescence; Mn2+ added to activate the integrin | 93,000 compounds, 0.54% hits;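 active means primary inhibition of 50% or more at 10 µM, then 40% or more on retest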
CD11b adhes enh = enhancers of CD11b/CD18 adhesion to fibrinogen, primary screen, K562 cells, luminescence. Integrin beta-2 (Homo sapiens) + Integrin alpha-M (Homo sapiens), P05107+P11215. ATPlite luminescence. activation, % at 10 µM. 93,000 compounds, 0.07% hits;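 active means 10 µM primary screen giving 50% or more activity, confirmed by 40% or more on retest at that dose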
Hits are given with their value; – = inactive; · = not tested or not shown. This is a sample that favours compounds with a hit; in the whole collection about 28% have one here.

SMILES | CYP2C19 inh | CYP2C9 activ | CYP2C19 act | CYP2C9 inhib | Mac1 fbg inh | CD11b adhes enh
O=C(CCc1ccc(S(=O)(=O)N2CCOCC2)cc1)NCCCN1CCCC1=O | – | – | – | – | – | –
C=CCn1c(SCc2nc3ccccc3[nH]2)nnc1-c1ccccn1 | 97 | – | – | – | – | –
Cc1cccc2cc(C#N)c(NCCNS(=O)(=O)c3ccc4c(c3)OCCO4)nc12 | 53 | – | – | 57 | – | –
COc1ccc(N2CCN(C(=O)c3ccc(OCC4CCCO4)cc3)CC2)cc1 (stereo unspecified) | – | – | – | – | – | –
COc1ccccc1CNC(=O)CCN1C(=O)COc2ccc(C)cc21 | 62.0 | – | – | – | – | –
Cc1cccc(NC(=S)N2CCN(Cc3ccc4c(c3)OCO4)CC2)c1C | – | – | – | – | – | –
O=[N+]([O-])c1ccc(N2CCN(S(=O)(=O)c3ccccc3[N+](=O)[O-])CC2)cc1N1CCc2ccccc2C1 | · | · | · | · | – | –
CCOc1cc(CNCCc2ccc(S(N)(=O)=O)cc2)ccc1OCc1ccc(Cl)cc1 | 54 | – | – | – | · | ·
CC(C)(C)N1C(=O)c2ccc(C(=O)NCc3ccco3)cc2C1=O | – | – | – | – | – | –
COc1ccccc1CNS(=O)(=O)c1cccc(S(=O)(=O)N2CCOCC2)c1 | – | – | – | – | – | –
COc1cccc2c1OC[C@@H](CO)[C@H]2N(C)C(=O)Nc1ccccc1 | – | – | – | – | · | ·
C#CC1CN(Cc2ccccc2)CC(C#C)N1C (stereo unspecified) | – | – | – | – | · | ·
Cc1ccc(C(C)C)c(OCC(=O)Nn2c(C)nc3ccccc3c2=O)c1 | – | – | – | 84.4 | – | –
Cc1cc(N2C3CCC2CC(O)(c2ccc(F)cc2)C3)nc(-c2ccccc2)n1 (stereo unspecified) | 94 | – | – | 100 | – | –
COc1ccc(C2CN=NC23CCCc2ccccc2C3=O)cc1 (stereo unspecified) | 59.1 | – | – | – | – | –
O=C(c1ccccc1Br)N1CCN(c2ccccc2)CC1 | 60 | – | – | – | – | –
CCCCn1c(SCC(=O)Nc2cc(C)on2)nc2ccsc2c1=O | – | – | – | – | – | –
Cc1ccccc1S(=O)(=O)Cc1ccc(C(=O)NCc2cccnc2)o1 | 98.0 | – | – | 67.4 | – | –
Cc1cc(=O)n2[nH]c(-c3ccc(C(C)(C)C)cc3)cc2n1 | – | – | – | – | – | –
Nc1nc(SCC(=O)Nc2ccc(Br)cc2F)n[nH]1 | 93 | – | – | – | – | –
O=[N+]([O-])c1cc(/C=N\Nc2nccs2)ccc1O | – | – | – | – | – | –
Cc1ccccc1NC(=O)Cc1nc(-c2ccc3ccccc3c2)cs1 | · | · | · | · | – | –
O=C(Nc1nc(-c2ccc(S(=O)(=O)N3CCCC3)cc2)cs1)c1cccs1 | – | – | – | 62 | – | –
NS(=O)(=O)c1ccc(NC(=S)NCc2ccccc2Cl)cc1 | · | · | · | · | – | –
CCOc1ccc(S(=O)(=O)Nc2ccccc2C(=O)Nc2ccccc2N2CCOCC2)cc1 | 84 | – | – | 69 | – | –
SMILES | CYP2C19 inh | CYP2C9 activ | CYP2C19 act | CYP2C9 inhib | Mac1 fbg inh | CD11b adhes enh
COc1cc2cc(CN(CCO)S(=O)(=O)c3ccccc3)c(=O)[nH]c2cc1OC | – | – | – | – | – | –
Cc1c(Cl)ccc2c1NC(=O)C21NC(CCC(N)=O)[C@H]2C(=O)N(c3ccc(Cl)cc3)C(=O)[C@H]21 (stereo partly specified) | 57.1 | – | – | 70.4 | – | –
COc1cccc(C(=O)SC2=NCCS2)c1 | – | – | – | – | – | –
NC(=O)CSc1nnc(Cc2ccc3c(c2)OCO3)n1C1CCCCC1 | – | – | – | – | – | –
CC(C)N(C(=O)COc1ccc(Br)cc1Cl)C(C)C | 94 | – | – | 60 | – | –
COc1ccc(-n2cnc3cc(NS(=O)(=O)c4ccc(C)cc4)ccc32)cc1 | 91.2 | – | – | 98.3 | – | –
CCC(c1nnc(SCC(=O)Nc2nnc(-c3ccccc3)o2)n1Cc1ccccc1)N(C)C (stereo unspecified) | – | – | – | – | · | ·
O=C(CCN1CCc2ccccc2C1)Nc1cccc(F)c1 | 92 | – | – | – | – | –
CCCc1cc(C(=O)Cc2ccc(F)cc2)c(O)cc1O | 98 | – | – | 100 | 95 | –
Cc1ccc(C)c(NC(=O)c2ncn[nH]2)c1 | – | – | – | – | – | –
COc1cccc2cc(C(=O)N3CCN(C45CC6CC(CC(C6)C4)C5)CC3)c(=O)oc12 | – | – | – | 55.7 | – | –
c1ccc2c(N3CCCCC3)ncnc2c1 | – | – | – | – | – | –
COC(=O)Cc1cc(=O)n2[nH]c(SC)nc2n1 | – | – | – | 64 | – | –
CCCC(C(=O)c1ccccc1)n1cncn1 (stereo unspecified) | – | – | – | – | – | –
COc1ccccc1CNC(=O)CCN1C(=O)COc2ccccc21 | 50.0 | – | – | – | · | ·
O=C(NCc1ccco1)c1cnn2c(C(F)(F)F)cc(-c3cccs3)nc12 | – | – | – | 51 | – | –
Cc1n[nH]c(C)c1S(=O)(=O)N1CCc2ccccc21 | 61 | – | – | – | – | –
CCCCC(=O)Nc1cccc(NC(=O)C(C)C)c1 | – | – | – | – | – | –
Cc1nc(SCC(=O)NCc2ccco2)[nH]c(=O)c1C | – | – | – | – | – | –
CCOC(=O)C1=C(C)NC(=O)C(C(N)=O)C1c1ccccc1 (stereo unspecified) | – | – | – | – | – | –
CCOC(=O)N1CCC2(CC1)C(C#N)=C(N)Oc1c2c(C)nn1-c1cccc(Cl)c1 | – | – | – | 72 | 88 | –
Nc1c(-c2ccccc2)cnn1-c1ccc(C(=O)O)cc1 | – | – | – | – | – | –
Cc1ccc(NCc2nnc(SCC(=O)NCc3ccco3)n2CC2CCCO2)c(C)c1 (stereo unspecified) | – | – | – | – | – | –
CCN(CC)S(=O)(=O)c1ccc2oc(C(=O)N3CCOCC3)c(C)c2c1 | – | – | – | – | – | –
COc1ccc(S(=O)(=O)N(CCc2ccccc2)CC(=O)NCCCO)cc1 | 51 | – | – | – | – | –
CCNC(=O)CSc1nc2ccccc2c(=O)n1-c1cc(OC)ccc1OC | – | – | – | 73 | – | –
